# Screening data deposited in PubChem BioAssay by Broad Institute.
# STK33 inh: blocks human STK33 kinase activity; hit rate 0.44% among 27,000; Q9BYT3; AID 2322; inhibition, % at 12.5 µM; ADP-Glo luminescence, MBP substrate; in the data active = inhibition above about 20%; inconclusive = no clear call, values can overlap the other calls
# Target sequence (Q9BYT3 whole entry, looked up): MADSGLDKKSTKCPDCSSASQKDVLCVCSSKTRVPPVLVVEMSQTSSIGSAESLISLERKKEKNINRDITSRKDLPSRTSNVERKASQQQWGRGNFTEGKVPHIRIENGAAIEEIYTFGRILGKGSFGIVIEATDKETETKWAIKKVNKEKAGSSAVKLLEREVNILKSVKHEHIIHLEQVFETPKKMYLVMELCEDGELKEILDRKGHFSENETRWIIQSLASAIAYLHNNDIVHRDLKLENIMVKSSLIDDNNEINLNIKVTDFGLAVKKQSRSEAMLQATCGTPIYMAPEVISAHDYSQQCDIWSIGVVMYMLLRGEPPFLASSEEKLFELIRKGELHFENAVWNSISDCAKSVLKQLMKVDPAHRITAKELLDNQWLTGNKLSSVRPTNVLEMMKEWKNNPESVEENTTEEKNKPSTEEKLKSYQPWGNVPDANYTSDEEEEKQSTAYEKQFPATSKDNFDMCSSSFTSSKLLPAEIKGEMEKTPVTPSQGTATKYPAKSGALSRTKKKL
# NOMO-1 viab: STK33 inhibitor candidate reducing NOMO-1 cell viability | NOMO-1 AML viability, CellTiter-Glo luminescence, 72 h | inhibition, % (concentration not given with the values) | hit rate 7.5% among 37,000 | AID 2330; in the data active = inhibition above about 80%; inconclusive = no clear call, values can overlap the other calls
# PD-1 reverse act: reversal of PD-1 mediated T-cell inhibition. primary human CD4 T cells, PD-L1 beads, CellTiter-Glo 96 h. activation, % (no concentration beside the values). 29,000 tested, under 10 active. AID 2316; call rule not given here;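 note: 0% = median vehicle wells and 100% = positive control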
# The depositor's hits bear a star; u = inconclusive; x = no result given; ! = not confirmed by another sample. Only a selection was taken, and hits are over-represented in it overall.
SMILES,STK33 inh,NOMO-1 viab,PD-1 reverse act
O=C(Nc1ccc(F)c(Cl)c1)C1CC(=O)n2ncnc2N1 (stereo unspecified),-4,0,2
C[C@@H]1CN([C@@H](C)CO)C(=O)Cc2cc(NC(=O)Nc3ccc4c(c3)OCO4)ccc2O[C@@H]1CN(C)S(=O)(=O)c1ccc(F)cc1,x,2,-1
C[C@@H]1CN([C@@H](C)CO)C(=O)c2cc(NS(=O)(=O)c3cccs3)ccc2O[C@@H]1CN(C)Cc1ccc(C(=O)Nc2ccccc2N)cc1,x,111*,-3
Cc1cc(C)n2nc(NCc3cccc([N+](=O)[O-])c3)nc2n1,0,9,2
N#C/C(=C\c1cc(Cl)cc(Cl)c1)c1cccnc1,6,83*,-3
C[C@H]1CN([C@@H](C)CO)C(=O)Cc2cc(NC(=O)Cc3cn(C)c4ccccc34)ccc2O[C@H]1CN(C)Cc1ccc2c(c1)OCO2,4,26,0
CCOC(=O)c1cc(NC(=O)CSc2nc3ccccc3[nH]2)ccc1Cl,-1,100*,-2
COc1cccc(N(CC(=O)Nc2c(C)n(C)n(-c3ccccc3)c2=O)S(C)(=O)=O)c1,0,-3,3
C=CCc1ccc(O[C@@H]2O[C@H](CO[C@@H]3O[C@@H](C)[C@H](O)[C@@H](O)[C@H]3O)[C@@H](O)[C@H](O)[C@H]2O)c(O)c1,3,7,1
C=C[C@@]1(C)CCC2=C([C@H]1OC(C)=O)[C@H](OC(C)=O)CC1[C@](C)(C(=O)OC)CC[C@H](OC(C)=O)[C@]21C (stereo partly specified),-1,21,1
C[C@@H]1CN([C@H](C)CO)C(=O)c2cccc(NC(=O)c3ccc(-c4nccs4)cc3)c2O[C@H]1CN(C)Cc1ccc(-c2ccccc2)cc1,x,24,-2
COc1ccc(C2CC(=O)Oc3cc(O)cc(O)c32)cc1 (stereo unspecified),0,6,0
C=C1C(=O)O[C@H]2C1C[C@@H](OC(C)=O)[C@@]1(C)[C@@H](OC(C)=O)C[C@@H](OC(C)=O)C(=C)[C@H]21 (stereo partly specified),-1,120*,-13
CS/C(NCC1CC1)=C(/C#N)C(=O)c1ccc(Cl)cc1,x,111*,-7
CC(=O)OC(CCCCCCCCCC(C)O)Cc1cc(O)cc(O)c1 (stereo unspecified),-6,27,1
CCN1C(N)=C(C#N)C2(CCNCC2)c2nc(C)oc21,1,4,0
CC(=O)NC(=O)C1C=C2C=CC=CC2OC1=Nc1ccc(C(F)(F)F)cc1 (stereo unspecified),x,4,0
Cc1cccc(C)c1OCc1nnc(CCc2ccccc2)o1,x,7,0
COc1ccc(CCN2CCC(Nc3nc4ccccc4n3Cc3ccc(F)cc3)CC2)cc1,-1,114*,1
COc1cc2ncnc(Nc3cccc(Cl)c3)c2cc1OC,15,89*!,1
C[C@@H]1CN([C@H](C)CO)C(=O)Cc2cc(NC(=O)Nc3ccc(F)cc3)ccc2O[C@@H]1CN(C)Cc1ccc(Cl)c(Cl)c1,3,114*,-10
C=C1CC/C=C(/COC(C)=O)C(=O)C[C@@H]2[C@@H]1CC2(C)C,-14,x,x
O=C(CN1CCN(S(=O)(=O)c2cccc([N+](=O)[O-])c2)CC1)Nc1ccc(F)cc1,1,16,x
COc1ccc(-c2cc(=O)c3c(OC)c(OC)c(OC)c(OC)c3o2)cc1OC,4,28,2
CN1CCN(C(c2ccccc2)c2ccccc2)CC1,0,14,3
SMILES,STK33 inh,NOMO-1 viab,PD-1 reverse act
CCn1c(SCC(=O)Nc2ccc(C)cc2C)nnc1-c1cccs1,-1,-5,0
C[C@H](CO)N1C[C@H](C)[C@H](CN(C)Cc2ccc(Oc3ccccc3)cc2)Oc2c(NC(=O)Nc3ccccc3)cccc2C1=O,x,73,-2
CCOC(=O)c1cnc2ccc(F)cc2c1NCc1ccco1,8,20,-5
COc1cc(O)c2c(=O)c(OC)c(-c3ccc(OC)c(OC)c3)oc2c1,-4,31,0
O=S(=O)(CCSc1nc2ccccc2o1)c1nc2ccccc2s1,2,127*,-12
O=C(CSc1nc2ccccc2c(=O)n1-c1ccc(Cl)cc1)Nc1ccccc1[N+](=O)[O-],-1,31,-2
Cc1ccc(S(=O)(=O)Nc2cccc3c2O[C@@H](CN(C)Cc2ccc(C(=O)Nc4ccccc4N)cc2)[C@@H](C)CN([C@H](C)CO)C3=O)cc1,x,137*,0
C[C@@H]1O[C@@H](O[C@H]2[C@H](O[C@H]3CC[C@@]4(C)C(CC[C@]5(C)C4CC=C4[C@@H]6CC(C)(C)CC[C@]6(C(=O)O[C@@H]6O[C@H](CO[C@@H]7O[C@H](CO)[C@@H](O)[C@H](O)[C@H]7O)[C@@H](O)[C@H](O)[C@H]6O)CC[C@]45C)[C@]3(C)CO)OC[C@H](O)[C@@H]2O)[C@H](O)[C@H](O)[C@H]1O (stereo partly specified),-2,28,0
CC(C)(O)C#Cc1ccccc1C(=O)NC(Cc1c[nH]c2ccccc12)C(=O)O (stereo unspecified),0,11,x
Oc1ccccc1CNCc1ccccn1,x,115*,-3
CC(=O)NCCOc1c(C)cccc1C,0,8,3
C[C@H]1CN([C@@H](C)CO)C(=O)c2cccc(NS(=O)(=O)c3ccc(Cl)cc3)c2O[C@H]1CN(C)C(=O)NC1CCCCC1,x,29,-1
COc1ccc(Cl)cc1N(CC(=O)Nc1ccc(F)c(F)c1)S(C)(=O)=O,-2,8,0
Cc1ccc(S(=O)(=O)NC2c3cccc4cccc(c34)C2Sc2nnnn2-c2ccccc2)cc1 (stereo unspecified),11,27,3
C[C@@H]1CN([C@@H](C)CO)C(=O)c2cccc(NC(=O)c3nc4ccccc4s3)c2O[C@H]1CN(C)Cc1ccc(C(F)(F)F)cc1,x,u,-2
O=C(CSc1nnc(-c2cccs2)n1-c1cccc(C(F)(F)F)c1)c1ccc(F)cc1,-4,28,-4
Cc1ccc(S(=O)(=O)N(C)C[C@@H]2Oc3ccc(NC(=O)Nc4ccc5c(c4)OCO5)cc3CC(=O)N([C@H](C)CO)C[C@H]2C)cc1,3,-4,-2
C=C1C(=O)O[C@@H]2/C=C(/C)[C@H](O)CC(=O)[C@](C)(O)C[C@@H](OC(=O)/C(C)=C/C)[C@@H]12,0,x,x
C[C@@H]1CN([C@@H](C)CO)C(=O)c2cc(NC(=O)Nc3ccc(C(F)(F)F)cc3)ccc2O[C@H]1CN(C)Cc1ccc(C(=O)Nc2ccccc2N)cc1,x,11,0
C[C@@H]1CN([C@@H](C)CO)C(=O)c2cccc(NC(=O)NC3CCCCC3)c2O[C@@H]1CN(C)Cc1ccc(Oc2ccccc2)cc1,x,85*,-5
C[C@H](CO)N1C[C@H](C)[C@H](CN(C)Cc2ccc(-c3ccccc3)cc2)Oc2c(NC(=O)Nc3ccc4c(c3)OCO4)cccc2C1=O,x,120*,-4
CC1=CC(C)(C)N2C(=O)C(=O)c3cc(OC(=O)CN4C(=O)c5cccc6cccc(c56)C4=O)cc1c32,1,119*,-13
O=C1O[C@H](c2ccccc2)[C@H](c2ccccc2)N2[C@H]1[C@@H](C(=O)NC[C@H](O)c1ccccc1)[C@]1(C(=O)Nc3ccc(C#CC4=CCCCC4)cc31)[C@H]2c1ccccc1OCCO,5,x,x
CCc1ccc(NC(=O)CSc2nc(C)cc(C)n2)cc1,-4,18,-1
C[C@@H]1CN([C@@H](C)CO)C(=O)Cc2cc(NC(=O)Nc3ccc(C(F)(F)F)cc3)ccc2O[C@@H]1CN(C)S(C)(=O)=O,2,114*,0
CC1=CC(=O)CC2[C@@]1(C)CC[C@@H](C)[C@]2(C)CCC(C)CC(=O)O (stereo partly specified),-4,7,0
COc1ccccc1N(CC(=O)O)S(=O)(=O)c1ccccc1,0,-3,x
Cn1c(=N)n(CCCOc2ccc(F)cc2)c2ccccc21,x,94*,-2
C=C(C)C(=O)O[C@H]1C[C@@]2(C)O[C@@H]2[C@H]2O[C@H]2C(=C)[C@@H](O)[C@H]2OC(=O)C(=C)[C@@H]21,-10,x,x
